PubChem BioAssay (NCATS)
Inconclusive results are not listed. Activity calls are given as the source filed them. Unless noted, the call rests on the fitted dose curve.

Experiments:
[1] = target: Bile acid receptor (Homo sapiens) (UniProt Q96RI1); assay: qHTS assay for small molecule antagonists of farnesoid X receptor signaling (AID 588526); further: on the % scale 0 is the no-effect control and ±100 the full control effect
Outline: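 Beta-lactamase reporter antagonist mode: HEK293T FXR-UAS-bla cells, titrated compound, CDCA stimulation, 16 h 37 C, CCF4 dye 2 h RT. Data normalized to CDCA 50 uM and DMSO; Hill-fit IC50.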

[2] = target: Glucocorticoid receptor (Homo sapiens) (UniProt P04150); assay: qHTS assay for small molecule agonists of glucocorticoid receptor signaling (AID 588532; active means well fitted curve in the direction sought with a large enough effect in the signal ratio, with a control signal flat; the % refers to the signal ratio;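 further: 100% = dexamethasone at 0.1 µM and 0% = DMSO only wells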); details: HeLa MMTV-bla, beta-lactamase ratio, agonist, 18 h; stronger effect = higher value; percent of dexamethasone control, DMSO zero
Outline: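 Agonist-mode qHTS: GRE-driven beta-lactamase in HeLa cells exposed 18 h to titrated compounds (up to 92 uM), then CCF4 ratio read after 2 h at RT; Hill-fitted EC50, efficacy relative to 0.1 uM dexamethasone.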

[3] = target: Glucocorticoid receptor (Homo sapiens) (UniProt P04150); assay: qHTS assay for small molecule antagonists of glucocorticoid receptor signaling (AID 588533; active means well fitted inhibition curve with a large enough effect in the signal ratio, with a control signal flat, not every such curve was filed as active; the % refers to the signal ratio;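 further: cells stimulated with 2 nM dexamethasone as agonist; on the % scale 0 is the no-effect control and ±100 the full control effect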)
Outline: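 Antagonist-mode qHTS: compound titrations added to GRE-bla HeLa cells, then dexamethasone 2 nM final; 18 h, 37 C. CCF4 FRET fluorescence normalized to dexamethasone and DMSO; IC50 from Hill fit.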

[4] = qHTS assay for small molecule antagonists of peroxisome proliferator-activated receptor delta signaling (AID 588535; active means well fitted inhibition curve with a large enough effect in the signal ratio, with a control signal flat, not every such curve was filed as active; the % refers to the signal ratio;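 on max response: cells co-treated with a PPAR-delta agonist as stimulator during compound exposure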); details: HEK293T PPARd-UAS-bla, beta-lactamase FRET ratio, 18 h; 460 nm channel
Source text: (§1) NIH Chemical Genomics Center [NCGC] U.S. Environmental Protection Agency [EPA] National Institutes of Environmental Health Sciences [NIEHS] National Toxicology Program [NTP] NCGC Assay Overview The Peroxisome proliferator-activated receptors (PPARs) are lipid-activated transcription factors of the nuclear receptor superfamily with three distinct subtypes namely PPAR alpha, PPAR delta (also called PPAR beta) and PPAR gamma. All these subtypes heterodimerizes with Retinoid X receptor (RXR) and have different physiological functions. […] This role of PPAR delta implicates the potential use of its ligands in the treatment of metabolic disorders.
(§2) NCGC Assay Protocol Summary Using a beta-lactamase reporter-gene under control Peroxisome Proliferator-Activated Receptor delta (PPAR-delta) response element, a cell-based assay [GeneBLAzer (PPAR-delta-UAS-bla assay developed by Invitrogen] was used to measure PPAR-delta ligands signaling. GeneBLAzer PPAR-delta-UAS-bla HEK293T cells were used with assay medium containing 2% charcoal/dextran FBS. The assay was performed in clear bottom black Greiner 1536-well plates. Library compounds were measured for their ability to inhibit the reporter gene activity. Compounds were screened in a titration series in 1536-well format. The fluorescence intensity (405 nm excitation, 460/530 nm emission) was measured using an EnVision plate reader. […]

[5] = target: Peroxisome proliferator-activated receptor delta (Homo sapiens) (UniProt Q03181); assay: as above
Source text: as §1, §2

[6] = target: Peroxisome proliferator-activated receptor gamma (Homo sapiens) (UniProt P37231); assay: qHTS assay for small molecule antagonists of peroxisome proliferator-activated receptor gamma signaling (AID 588537; active means well fitted inhibition curve with a large enough effect in the signal ratio, with a control signal flat, not every such curve was filed as active; the % refers to the signal ratio;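 further: reporter cells co-stimulated with 50 nM rosiglitazone agonist during compound treatment; % of control where 0% means no effect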)
Outline: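 Inhibitors of agonist-stimulated UAS-bla reporter activity were sought in HEK293 cells; rosiglitazone (50 nM) defined full signal and DMSO baseline. Curves fitted to Hill model gave IC50 and efficacy.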

[7] = target: Vitamin D3 receptor (Homo sapiens) (UniProt P11473); assay: qHTS assay for small molecule antagonists of vitamin D receptor signaling (AID 588541);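 further: receptor activated by calcitriol during compound treatment; series mostly up to about 77 µM; on the % scale 0 is the no-effect control and ±100 the full control effect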
Outline: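 Antagonist-mode beta-lactamase reporter assay: HEK293T VDR-UAS-bla cells were exposed to titrated compound alongside 1-alpha,25-dihydroxyvitamin D3 at 3 nM final for 16 h. Values were normalized to the 50 nM agonist control and DMSO basal, with IC50 and efficacy from Hill equation fits.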

[8] = target: Vitamin D3 receptor (Homo sapiens) (UniProt P11473); assay: qHTS assay for small molecule agonists of vitamin D receptor signaling (AID 588543);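 further: 0% = DMSO basal and 100% = reference agonist control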
Outline: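 β-lactamase reporter, VDR-UAS-bla HEK293T, agonist mode. Cells plated 5 h at 37 °C, compound titration 16 h at 37 °C, CCF4 dye 2 h RT, ratio 460/530 nm. Hill fit → EC50, efficacy vs 50 nM 1α,25-(OH)2D3.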

[9] = target: Thyroid hormone receptor beta (Homo sapiens) (UniProt P10828); assay: qHTS assay for small molecule agonists of thyroid hormone receptor beta signaling (AID 588545)
Outline: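 Cells (2500/well) were seeded, incubated 4 hrs at 37 C, dosed with a compound series, incubated 18 hrs, loaded with CCF4 dye for 2 hrs at RT, then read for fluorescence. Data were scaled between DMSO (0%) and 10 nM T3 (100%).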

[10] = qHTS assay for small molecule antagonists of retinoid X receptor alpha signaling (AID 588546); details: HEK293T RXRa-UAS-bla, beta-lactamase ratio, antagonist mode; measured here: W530 green channel, cytotoxicity proxy;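 further: cells stimulated with 9-cis-retinoic acid as agonist; on the % scale 0 is the no-effect control and ±100 the full control effect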
Outline: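 Beta-lactamase reporter inhibition, read as CCF4 fluorescence ratio (ex 405, em 460/530 nm) after 2 h at RT. HEK293T UAS-bla cells, 2500/well, were stimulated with 9-cis-RA at 500 or 100 nM final alongside test compound for 18 h at 37 C.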

Chain of Vitamin D3 receptor (Homo sapiens) (P11473 whole entry, looked up): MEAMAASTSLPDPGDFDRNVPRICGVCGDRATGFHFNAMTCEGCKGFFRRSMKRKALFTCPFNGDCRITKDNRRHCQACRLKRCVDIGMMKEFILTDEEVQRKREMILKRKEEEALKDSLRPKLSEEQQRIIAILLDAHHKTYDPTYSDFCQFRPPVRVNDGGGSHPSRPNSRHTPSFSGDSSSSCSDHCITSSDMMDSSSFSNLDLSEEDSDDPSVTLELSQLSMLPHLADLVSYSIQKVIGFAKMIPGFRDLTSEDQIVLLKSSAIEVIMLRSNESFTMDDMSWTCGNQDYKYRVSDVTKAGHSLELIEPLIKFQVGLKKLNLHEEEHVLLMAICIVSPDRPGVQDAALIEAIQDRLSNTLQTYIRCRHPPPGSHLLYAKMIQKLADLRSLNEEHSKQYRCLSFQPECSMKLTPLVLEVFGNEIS
Chain of Glucocorticoid receptor (Homo sapiens) (P04150 whole entry, looked up): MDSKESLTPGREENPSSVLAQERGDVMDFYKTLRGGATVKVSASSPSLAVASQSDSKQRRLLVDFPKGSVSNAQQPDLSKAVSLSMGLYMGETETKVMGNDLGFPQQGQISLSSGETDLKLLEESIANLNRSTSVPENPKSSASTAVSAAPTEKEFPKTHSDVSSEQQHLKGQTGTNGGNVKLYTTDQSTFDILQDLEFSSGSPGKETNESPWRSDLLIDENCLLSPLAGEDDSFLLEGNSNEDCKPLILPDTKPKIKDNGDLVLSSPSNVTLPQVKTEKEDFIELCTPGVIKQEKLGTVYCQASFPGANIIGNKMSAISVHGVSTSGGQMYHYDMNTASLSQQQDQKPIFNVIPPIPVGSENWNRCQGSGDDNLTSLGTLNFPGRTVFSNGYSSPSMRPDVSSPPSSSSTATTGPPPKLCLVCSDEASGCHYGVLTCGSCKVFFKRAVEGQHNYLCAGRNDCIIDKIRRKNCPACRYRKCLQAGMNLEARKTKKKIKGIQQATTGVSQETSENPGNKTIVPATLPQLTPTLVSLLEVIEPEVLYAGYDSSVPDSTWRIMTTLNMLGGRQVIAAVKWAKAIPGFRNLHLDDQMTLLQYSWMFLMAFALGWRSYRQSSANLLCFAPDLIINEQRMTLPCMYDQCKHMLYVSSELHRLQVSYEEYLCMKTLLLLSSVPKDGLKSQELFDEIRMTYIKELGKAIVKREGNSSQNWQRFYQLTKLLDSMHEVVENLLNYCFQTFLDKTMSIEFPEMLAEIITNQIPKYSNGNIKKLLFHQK
Chain of Bile acid receptor (Homo sapiens) (Q96RI1 whole entry, looked up): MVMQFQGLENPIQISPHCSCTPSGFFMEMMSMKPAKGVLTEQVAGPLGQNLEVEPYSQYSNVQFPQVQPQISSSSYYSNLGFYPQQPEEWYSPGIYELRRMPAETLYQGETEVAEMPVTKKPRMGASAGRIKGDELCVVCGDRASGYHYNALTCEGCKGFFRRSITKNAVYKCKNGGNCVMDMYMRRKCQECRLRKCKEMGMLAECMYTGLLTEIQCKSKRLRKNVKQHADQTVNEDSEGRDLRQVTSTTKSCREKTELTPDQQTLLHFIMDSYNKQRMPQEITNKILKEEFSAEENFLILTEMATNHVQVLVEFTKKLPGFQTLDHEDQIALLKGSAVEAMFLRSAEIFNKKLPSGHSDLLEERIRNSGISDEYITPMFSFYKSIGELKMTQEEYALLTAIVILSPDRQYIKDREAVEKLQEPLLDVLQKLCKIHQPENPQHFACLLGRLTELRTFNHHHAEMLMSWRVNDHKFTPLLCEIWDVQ
Chain of Peroxisome proliferator-activated receptor gamma (Homo sapiens) (P37231 whole entry, looked up): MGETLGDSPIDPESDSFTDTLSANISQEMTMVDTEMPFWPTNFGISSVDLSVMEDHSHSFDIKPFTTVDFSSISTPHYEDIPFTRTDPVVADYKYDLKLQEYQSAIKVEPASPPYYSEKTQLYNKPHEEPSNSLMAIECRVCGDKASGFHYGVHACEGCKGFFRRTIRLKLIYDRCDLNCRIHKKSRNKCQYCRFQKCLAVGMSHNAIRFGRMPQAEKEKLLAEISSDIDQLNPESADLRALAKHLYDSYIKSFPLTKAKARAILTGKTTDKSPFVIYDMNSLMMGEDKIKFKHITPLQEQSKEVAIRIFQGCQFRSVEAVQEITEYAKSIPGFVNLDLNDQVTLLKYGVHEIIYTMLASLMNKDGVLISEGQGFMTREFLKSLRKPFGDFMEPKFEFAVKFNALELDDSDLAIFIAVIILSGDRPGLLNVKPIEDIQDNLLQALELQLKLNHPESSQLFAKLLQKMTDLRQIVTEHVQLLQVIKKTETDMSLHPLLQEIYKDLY
Chain of Thyroid hormone receptor beta (Homo sapiens) (P10828 whole entry, looked up): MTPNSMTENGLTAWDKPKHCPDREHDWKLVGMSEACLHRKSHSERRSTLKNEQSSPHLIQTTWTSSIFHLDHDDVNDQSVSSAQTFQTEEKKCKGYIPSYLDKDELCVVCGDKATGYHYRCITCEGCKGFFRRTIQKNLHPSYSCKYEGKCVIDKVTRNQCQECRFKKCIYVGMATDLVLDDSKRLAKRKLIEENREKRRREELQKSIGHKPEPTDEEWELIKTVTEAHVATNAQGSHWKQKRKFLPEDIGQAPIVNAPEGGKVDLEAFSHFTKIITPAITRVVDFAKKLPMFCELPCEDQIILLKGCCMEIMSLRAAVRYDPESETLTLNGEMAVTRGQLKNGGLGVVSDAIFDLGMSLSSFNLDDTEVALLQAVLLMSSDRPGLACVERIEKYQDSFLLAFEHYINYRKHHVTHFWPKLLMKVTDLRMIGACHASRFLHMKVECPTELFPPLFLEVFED
Chain of Peroxisome proliferator-activated receptor delta (Homo sapiens) (Q03181 whole entry, looked up): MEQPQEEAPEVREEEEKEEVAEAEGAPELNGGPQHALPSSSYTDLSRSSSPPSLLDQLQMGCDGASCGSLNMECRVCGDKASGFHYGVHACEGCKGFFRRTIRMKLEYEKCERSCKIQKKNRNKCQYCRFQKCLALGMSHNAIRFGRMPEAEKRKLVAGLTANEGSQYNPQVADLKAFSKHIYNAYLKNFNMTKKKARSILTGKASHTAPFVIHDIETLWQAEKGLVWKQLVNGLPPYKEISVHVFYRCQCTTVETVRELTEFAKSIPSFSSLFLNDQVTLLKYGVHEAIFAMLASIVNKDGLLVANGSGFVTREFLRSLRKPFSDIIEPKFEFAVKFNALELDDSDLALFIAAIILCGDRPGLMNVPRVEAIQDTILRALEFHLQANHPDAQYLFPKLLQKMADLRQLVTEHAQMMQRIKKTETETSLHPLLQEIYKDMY

**Q.** Which outcome [1] does the source give for O=C(O)CCCc1c[nH]c2ccccc12 here?
**A.** Its outcome is “inactive”.

**Q.** What about the activation [2] of the same molecule?
**A.** The activation was -4.22% (inactive).

**Q.** And the outcome [3]?
**A.** The outcome was “inactive”.

**Q.** What about the max response [4] of the same molecule?
**A.** Its max response is 35.4%.

**Q.** What about the outcome [5] of the same molecule?
**A.** Its outcome is “inactive”.

**Q.** And the outcome [6]?
**A.** Its outcome is “inactive”.

**Q.** And the outcome [7]?
**A.** The outcome was “inactive”.

**Q.** And the outcome [8]?
**A.** Its outcome is “inactive”.

**Q.** And the outcome [9]?
**A.** The outcome was “inactive”.

**Q.** What about the max response [10] of the same molecule?
**A.** Its max response is 7.98%.
